Molecules are shown by their SMILES. Activity calls are given as the source filed them.

For nine compounds, z-score and composite z-score results are on record in PubChem BioAssay.

Test [1] in a line: E. coli DRC41 culture turbidity changes, primary screen, E. coli filamentation inducer project, strain DRC41, OD650, 48 h (AID 1152).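 Note: E. coli MC1000 strain DRC41 lacking acrAB efflux pump and sulA.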 The conditions noted are these: E. coli DRC41 (acrAB sulA), higher = more signal, called active from +8 up or from −8 down.
A short description of test [2]: small-molecule binders of probe aLefty1, primary screen, biochemical, small-molecule microarray, 635/667 nm fluorescence (AID 1153).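 Note: score merges spot fluorescence with signal-to-noise ratio from the scanned slide images.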 The conditions noted are these: higher = more signal.
A short description of test [3]: PSAC antagonists in infected red cells, primary screen, cell-based, P. falciparum Indochina, OD700, 1 h (AID 1154). The conditions noted are these: P. falciparum Indochina infected RBC osmotic lysis, higher = more signal, called active from +8 up or from −8 down.
The nature of test [4]: PSAC antagonists in infected red cells, primary screen, cell-based, P. falciparum Indochina, OD700, 2 h (AID 1155).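 Note: lysis reports solute entry through the parasite surface anion channel PSAC; channel blockers reduce lysis of infected cells.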 The conditions noted are these: P. falciparum Indochina infected erythrocytes, osmotic lysis OD700; higher = more signal, called active from +8 up or from −8 down.
Test [5] in a line: osmotic lysis modulators in infected erythrocytes, primary screen, PSAC antagonist project, cell-based, P. falciparum Indochina, OD700, 3 h (AID 1156). The conditions noted are these: higher = more signal, called active from +8 up or from −8 down.
A short description of test [6]: PSAC antagonists in infected red cells, primary screen, cell-based, P. falciparum Indochina, OD700, 18 h (AID 1157). The conditions noted are these: P. falciparum Indochina infected erythrocytes, osmotic lysis OD700, 18 h; higher = more signal, called active from +8 up or from −8 down.
Test [7] in a line: modulators of S6 phosphorylation in cells, primary screen, cell-based, A549, cytoblot, luminescence, serum-stimulated (AID 1158).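 Note: serum-stimulated A549 lung adenocarcinoma cells; signal is phosphorylated S6 detected by cytoblot immunostaining with HRP secondary.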 The conditions noted are these: A549 phospho-S6 cytoblot, 5 h, higher = more signal.
Test [8] has as its target NADPH oxidase 2 (Homo sapiens) (UniProt P04839). Briefly: NOX2-dependent H2O2 signal modulators, primary screen, NOX inhibitor project, cell-based, HEK293-NOX2, PMA-stimulated, Amplex Red fluorescence (AID 1159). Note: test concentration not given here. The conditions noted are these: 45 min, higher = more signal, called active from +8 up or from −8 down.
For test [9], the target named is NADPH oxidase 4 (Homo sapiens) (UniProt Q9NPH5). Briefly: NOX4-dependent H2O2 signal modulators, primary screen, NOX inhibitor project, cell-based, HEK293-NOX4, tetracycline-induced, Amplex Red fluorescence (AID 1160). The conditions noted are these: 45 min, higher = more signal, called active from +8 up or from −8 down.
Test [10] deals with NADPH oxidase 5 (Homo sapiens) (UniProt Q96PH1). As to the kind of experiment: NOX5-dependent H2O2 signal modulators, primary screen, NOX inhibitor project, cell-based, HEK293-NOX5, Amplex Red fluorescence (AID 1161). The conditions noted are these: HEK293-NOX5, ionomycin, 45 min, higher = more signal.
A short description of test [11]: A549 cell viability effects, profiling panel, calcein-AM fluorescence, 48 h, basal (AID 1162). Note: test concentration not given here. The conditions noted are these: higher = more signal.
Test [12] is described as follows: adipocyte viability effects, profiling panel, cell-based, 3T3-L1 adipocytes, calcein-AM fluorescence, 48 h, basal (AID 1163). Note: test concentration not given here. The conditions noted are these: 3T3-L1 adipocytes viability, higher = more signal.
Test [13] can be described thus: HepG2 cell viability effects, profiling panel, calcein-AM fluorescence, 48 h, basal (AID 1164). Note: test concentration not given here. The conditions noted are these: higher = more signal.
Test [14] is described as follows: MM1S cell viability effects, profiling panel, calcein-AM fluorescence, 48 h, basal (AID 1165).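 Note: viability of MM1S multiple myeloma cells under basal unstimulated conditions; test concentration not given here.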 The conditions noted are these: higher = more signal.
Test [15] is described as follows: basal RPMI8226 viability, no added stimulus, profiling panel, cell-based, calcein-AM fluorescence, 48 h, PK04 Diversity Set (AID 1166).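 Note: cells grown under basal conditions without added stimulus; test concentration not given here.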 The conditions noted are these: RPMI8226 myeloma viability, higher = more signal.
Test [16] in a line: basal HepG2 mitochondrial membrane potential changes, profiling panel, cell-based, JC-1 fluorescence, 24 h, 100 nL compound (AID 1167). Note: test concentration not given here. The conditions noted are these: higher = more signal.
The nature of test [17]: basal 3T3-L1 adipocyte mitochondrial potential changes, profiling panel, cell-based, JC-1 fluorescence, 3T3-L1 adipocytes, 24 h, 100 nL compound (AID 1168). Note: test concentration not given here. The conditions noted are these: JC-1 mitochondrial fluorescence, higher = more signal, called active from +8 up or from −8 down.
A short description of test [18]: basal RPMI8226 mitochondrial membrane potential changes, profiling panel, cell-based, JC-1 fluorescence, 24 h, 100 nL compound (AID 1169). Note: test concentration not given here. The conditions noted are these: RPMI8226 myeloma, JC-1 mitochondrial potential fluorescence, higher = more signal.
A short description of test [19]: basal MM1S mitochondrial membrane potential changes, profiling panel, cell-based, JC-1 fluorescence, 24 h, 100 nL compound (AID 1170). Note: test concentration not given here. The conditions noted are these: higher = more signal.
Test [20] can be described thus: A549 lung cancer cell viability effects, profiling panel, resazurin fluorescence, 24 h, PK04 Diversity Set (AID 1171). Note: test concentration not given here. The conditions noted are these: higher = more signal, called active from +8 up or from −8 down. On the technique in general: Resazurin is reduced to fluorescent resorufin, in cell work by metabolically active cells.

Chain of NADPH oxidase 5 (Homo sapiens) (Q96PH1 whole entry, looked up): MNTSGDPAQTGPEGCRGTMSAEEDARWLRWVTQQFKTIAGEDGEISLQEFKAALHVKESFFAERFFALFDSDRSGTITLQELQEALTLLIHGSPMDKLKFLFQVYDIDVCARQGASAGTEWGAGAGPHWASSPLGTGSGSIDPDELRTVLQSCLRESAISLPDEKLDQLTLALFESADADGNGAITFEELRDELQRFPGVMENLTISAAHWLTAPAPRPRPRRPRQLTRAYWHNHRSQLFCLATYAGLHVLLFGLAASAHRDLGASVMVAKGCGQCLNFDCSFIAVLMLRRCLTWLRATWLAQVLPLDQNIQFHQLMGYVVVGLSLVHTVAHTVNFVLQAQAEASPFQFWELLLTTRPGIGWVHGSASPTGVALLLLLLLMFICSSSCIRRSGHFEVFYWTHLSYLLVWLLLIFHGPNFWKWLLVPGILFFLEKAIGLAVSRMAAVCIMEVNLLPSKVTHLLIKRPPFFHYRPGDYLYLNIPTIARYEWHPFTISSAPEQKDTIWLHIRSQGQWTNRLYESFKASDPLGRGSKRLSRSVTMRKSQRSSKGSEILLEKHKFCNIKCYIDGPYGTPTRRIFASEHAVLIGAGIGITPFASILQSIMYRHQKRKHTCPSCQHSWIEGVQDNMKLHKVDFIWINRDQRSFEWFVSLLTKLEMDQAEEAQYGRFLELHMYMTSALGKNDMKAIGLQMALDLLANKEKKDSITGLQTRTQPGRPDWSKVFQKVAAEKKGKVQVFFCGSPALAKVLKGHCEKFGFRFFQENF
Chain of NADPH oxidase 2 (Homo sapiens) (P04839 whole entry, looked up): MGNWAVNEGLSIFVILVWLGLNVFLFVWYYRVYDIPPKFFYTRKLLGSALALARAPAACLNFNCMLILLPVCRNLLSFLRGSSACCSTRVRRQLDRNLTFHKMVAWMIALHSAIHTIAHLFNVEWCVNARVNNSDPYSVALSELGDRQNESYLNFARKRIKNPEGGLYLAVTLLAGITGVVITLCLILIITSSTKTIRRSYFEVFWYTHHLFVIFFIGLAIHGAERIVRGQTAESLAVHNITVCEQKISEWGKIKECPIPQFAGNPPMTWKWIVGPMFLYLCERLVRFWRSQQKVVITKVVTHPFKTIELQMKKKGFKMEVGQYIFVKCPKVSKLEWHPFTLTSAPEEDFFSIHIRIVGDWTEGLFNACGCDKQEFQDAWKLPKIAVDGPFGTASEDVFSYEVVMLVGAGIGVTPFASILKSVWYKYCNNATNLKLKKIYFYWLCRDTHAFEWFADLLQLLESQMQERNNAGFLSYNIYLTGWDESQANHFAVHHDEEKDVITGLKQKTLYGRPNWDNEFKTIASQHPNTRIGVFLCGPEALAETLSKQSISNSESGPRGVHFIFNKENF
Chain of NADPH oxidase 4 (Homo sapiens) (Q9NPH5 whole entry, looked up): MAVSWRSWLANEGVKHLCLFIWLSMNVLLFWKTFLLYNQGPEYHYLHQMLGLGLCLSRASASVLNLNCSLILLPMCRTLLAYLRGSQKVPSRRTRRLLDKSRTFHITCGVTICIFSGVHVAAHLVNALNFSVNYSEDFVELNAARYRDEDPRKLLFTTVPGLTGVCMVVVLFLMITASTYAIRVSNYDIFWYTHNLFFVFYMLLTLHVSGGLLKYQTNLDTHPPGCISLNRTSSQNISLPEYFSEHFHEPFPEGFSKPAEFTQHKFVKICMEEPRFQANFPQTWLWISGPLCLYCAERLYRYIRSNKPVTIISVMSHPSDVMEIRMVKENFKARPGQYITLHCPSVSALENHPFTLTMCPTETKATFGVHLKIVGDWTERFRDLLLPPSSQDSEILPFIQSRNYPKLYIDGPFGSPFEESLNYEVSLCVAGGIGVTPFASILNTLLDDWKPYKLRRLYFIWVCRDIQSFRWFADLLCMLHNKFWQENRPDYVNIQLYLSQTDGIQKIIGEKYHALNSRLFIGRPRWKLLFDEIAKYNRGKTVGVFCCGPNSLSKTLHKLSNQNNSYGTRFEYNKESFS

As for `O=C1N(CCS(=O)(=O)c2ccccc2)Cc2ccccc2C[C@]12N=C(c1ccc(OCCCO)cc1)O[C@@H]2c1ccccc1`, the z-score in [1] is 0.697 (inactive); in test [3], 22.2 (active); in [4] it was 8.54 (active); in test [5], 0.443 (inactive); in [6], 0.427 (inactive); in test [7], 2.67. The z-score in [8] was -0.282 (inactive); in test [9], 1 (inactive); in [10], -0.517; in test [11], 1.82; in test [12] it was 1.36; in test [13] it was 1.17. Further, the z-score was 0.835 in test [14]; -0.962 in [15]; -0.589 in [16]; 0.603 (inactive) in [17]; -1.08 in [18]; 0.309 in [19]. The z-score in test [20] was -3.17 (inactive). The same compound returned a composite z-score in [2] of 1.66.

With `CCCCCCCCCCC(O)C1C=CC2C(=O)N(Cc3ccccc3)C(=O)C2N1n1cnnc1` (stereo not given), the z-score in test [1] is -1.55 (inactive); in [3] it was 1.32 (inactive); in test [4], -0.595 (inactive); in test [5], 1.6 (inactive); in test [6], -2.48 (inactive); in test [7], 1.19. The z-score is -2.6 (inactive) in [8]; -1.1 (inactive) in [9]; -4.63 in test [10]; -0.509 in [11]; 0.381 in test [12]; -0.324 in test [13]. Further, the z-score in test [14] was -0.514; in [15], -0.921; in [16], 0.015; in [17], -1.51 (inactive); in [18], -0.0408; in test [19], -0.979. The z-score in [20] was -0.929 (inactive). In [2], this compound displayed a composite z-score of 0.918.

As for `C[N+](C)(C)CCCCCCNC(=O)[C@H]1C[C@H]2C(=O)N3CCC[C@H]3C(=O)N2[C@H]1c1ccc(O)cc1`, the z-score in test [1] was 0.864 (inactive); in [3], 1.37 (inactive); in test [4], -0.948 (inactive); in test [5], -0.937 (inactive); in [6] it was -1.44 (inactive); in test [7], 0.707. Moreover, the z-score in test [8] was -0.87 (inactive); in test [9], -1 (inactive); in [10], -2.81; in test [11], -0.827; in test [12], 0.262; in [13] it was -1.14. Further, the z-score is 0.327 in [14]; 0 in [15]; -1.4 in test [16]; 0.435 (inactive) in test [17]; -0.655 in test [18]; -0.439 in test [19]. Also, in [20], the z-score was 0.194 (inactive). Moreover, the composite z-score in [2] is -0.0489.

Consider `[N-]=[N+]=NCc1ccccc1C[C@]1(C(=O)O)N=C(c2ccc(OCCCO)cc2)O[C@H]1c1ccccc1CN=[N+]=[N-]`, for which the z-score in test [1] was -0.813 (inactive); in test [3], 21.5 (active); in test [4] it was 3.96 (inactive); in test [5], 0.649 (inactive); in test [6], 0.321 (inactive); in [7], -0.591. The z-score was -0.331 (inactive) in test [8]; 1.11 (inactive) in test [9]; 2.29 in test [10]; -0.437 in test [11]; 0.368 in test [12]; -0.302 in test [13]. For the same compound, the z-score in test [14] was -0.966; in [15], -1.53; in [16], -2.38; in test [17], -1.4 (inactive); in test [18], -0.789; in [19] it was 0.432. The z-score in test [20] is 1.17 (inactive). The compound further yielded a composite z-score in test [2] of 0.222.

With `C=C[C@H](COC(C)=O)N(Cc1ccc(OC(C)=O)c(OC)c1)S(=O)(=O)c1ccc(Br)cc1`, the z-score in test [1] is 1.49 (inactive); in test [3], 3.23 (inactive); in [4], -1.11 (inactive); in test [5] it was -0.827 (inactive); in [6], -1.15 (inactive); in test [7] it was 2. Besides, the z-score in [8] is -4.68 (inactive); in [9], -0.87 (inactive); in test [10], -1.95; in [11], 1.18; in test [12], 0.139; in test [13], 0.285. Also, the z-score in test [14] was 0.594; in test [15] it was 0.394; in test [16], 0.43; in test [17], 1.19 (inactive); in [18], 0.825; in [19] it was -0.886. For the same compound, in [20], the z-score is 0.353 (inactive). The compound also registered a composite z-score in [2] of 0.19.

For the compound `COCCOC(=O)N1C(=O)[C@@]2(c3ccccc31)[C@H](C(=O)NC[C@H](O)c1ccccc1)[C@H]1C(=O)O[C@H](c3ccccc3)[C@H](c3ccccc3)N1[C@@H]2c1ccc(OCCO)cc1`, the z-score in test [1] is 1.32 (inactive); in test [3], 3.97 (inactive); in [4], 1.89 (inactive); in [5] it was 0.968 (inactive); in test [6], 0.999 (inactive); in [7], 0.29. Besides, the z-score is 0.463 (inactive) in test [8]; 1.13 (inactive) in test [9]; -0.739 in [10]; -0.656 in test [11]; 1.13 in test [12]; -0.655 in test [13]. In addition, the z-score in [14] was -0.233; in [15], -0.773; in [16] it was 0.546; in test [17], 0.843 (inactive); in [18], -0.598; in test [19], -0.295. Moreover, the z-score in test [20] is 0.377 (inactive). The compound further displayed a composite z-score in test [2] of -0.496.

Consider `C=C[C@H](C)[C@@H](O)c1ccc(O)c2ccccc12`, for which the z-score in [1] was 0.048 (inactive); in [3] it was 1.01 (inactive); in test [4], 1.05 (inactive); in [5], 0.0353 (inactive); in test [6] it was 1.02 (inactive); in [7], -0.157. For the same compound, the z-score is -5.28 (inactive) in [8]; -1.05 (inactive) in test [9]; 1.33 in [10]; -0.573 in test [11]; -0.69 in [12]; -0.218 in test [13]. Further, the z-score in test [14] is -2.57; in [15], -1.55; in test [16], -1.98; in [17] it was -0.641 (inactive); in [18] it was -0.94; in test [19], -1.29. The z-score in [20] was -0.292 (inactive). In test [2], the composite z-score is 0.169.

As to `COCC(=C=CC[C@H](O)c1ccc(OCCO)cc1)C[C@H](O)c1cc(Cl)cc(Cl)c1O`, the z-score is 1.37 (inactive) in [1]; 10.3 (active) in test [3]; 2.44 (inactive) in test [4]; -2.64 (inactive) in test [5]; -0.162 (inactive) in test [6]; 0.175 in test [7]. Also, the z-score in [8] is -2.99 (inactive); in test [9], -1.12 (inactive); in test [10], -3.26; in test [11], -1.05; in [12] it was 0.0622; in [13] it was -0.616. In addition, the z-score in test [14] is -2.31; in test [15], -0.638; in test [16], -0.0342; in [17], 0.138 (inactive); in test [18] it was 0.04; in test [19], -1.42. For the same compound, in test [20], the z-score is 0.799 (inactive). In test [2], this compound gave a composite z-score of 0.155.

Turning to `COC(=O)c1ccc(OC)c(/C=C\CC(OC(C)=O)c2ccccc2)c1` (stereo not given), the z-score in test [1] is 0.0491 (inactive); in test [3], 8.02 (active); in test [4], 0.898 (inactive); in test [5] it was -0.358 (inactive); in test [6], 0.303 (inactive); in test [7] it was -0.0878. The z-score in test [8] was 0.0248 (inactive); in test [9], 0.415 (inactive); in test [10] it was -1.65; in test [11], -1.01; in test [12] it was 0.386; in [13], -0.753. Besides, the z-score in test [14] was -1.4; in test [15], -2.39; in test [16], -0.995; in test [17] it was -1.15 (inactive); in test [18] it was -0.578; in test [19] it was 0.0862. Besides, the z-score in [20] is 0.519 (inactive). In [2], this compound returned a composite z-score of -0.795.
